Assay [1] in a line: alternative oxidase inhibition and growth effect – profiling panel (AID 1259412).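 On growth (% of control): growth monitored over 72 h.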 The note with it: AOX-dependent respiration, at 500 µM; for growth (% of control): O2 uptake, measured here: growth; for O2 uptake (% of control): measured here: O2 uptake, control condition (no AOX).
Assay [2] concerns alternative oxidase (AOX). Described as above. The note with it: AOX-dependent respiration, at 500 µM, stronger effect = lower value.
Setting [3] is: AOX-dependent treatment condition, stronger effect = lower value.

Calls of active or inactive are those of the source. How the calls were made is not given here.

Turning to `Cc1cccc(C(=O)Nc2cccc(F)c2)c1`, the growth (% of control) was 0.51% in assay [1] (setting [3]) and 43.4% in assay [1] (control condition). Also, the O2 uptake (% of control) in assay [1] (stronger effect = lower value) is 87.8%; in assay [2], 30.7% (active).
The like results for `O=C(Nc1ccc(-n2ccnc2)cc1)c1cccc(Br)c1` were, in that order, 44.9%, 75.3%, 84.4% and 72.6% (active).
Regarding `Cc1cccc(C(=O)Nc2cccc(OCc3ccccc3)c2)c1`, the growth (% of control) in assay [1] (setting [3]) was found to be 93.7%; in assay [1] (control condition), 109%. Also, the O2 uptake (% of control) in assay [1] (stronger effect = lower value) is 108%; in assay [2] it was 67.8% (active).
On the same counts, the results for `O=C(Nc1cccc(Cl)c1)c1cccc(F)c1` are 17.8%, 60.1%, 78.3% and 24.6% (active).
On the same counts, the results for `O=C(Nc1cccc(I)c1)c1ccccc1I` are 112%, 94.8%, 84% and 13.1% (active).
On the same counts, the results for `O=C(Nc1ccccc1)c1cccc(I)c1` are 67.8%, 86.4%, 87.7% and 21.9% (active).
As for `NC(=O)c1ccccc1NC(=O)c1ccccc1I`, the growth (% of control) in assay [1] (setting [3]) was found to be 93.3%; in assay [1] (control condition) it was 82.7%. Further, the O2 uptake (% of control) in assay [1] (stronger effect = lower value) was 112%; in assay [2], 84.5% (inactive).
The like results for `Cc1cccc(C(=O)Nc2cccc(NC(=O)c3cccc(C)c3)c2)c1` were, in that order, 70.5%, 118%, 102% and 51.6% (active).
As for `O=C(Nc1ccccc1)c1cccc(Cl)c1`, the growth (% of control) in assay [1] (setting [3]) was found to be 92.3%; in assay [1] (control condition) it was 91.8%. The O2 uptake (% of control) in assay [1] (stronger effect = lower value) is 94.9%; in assay [2], 22% (active).
On the same counts, the results for `O=C(Nc1cccc([N+](=O)[O-])c1)c1ccccc1` are 61.1%, 103%, 95.6% and 36% (active).
The like results for `O=C(Nc1cccc(NC(=O)c2cccc(Br)c2)c1)c1cccc(Br)c1` were, in that order, 77.6%, 95.3%, 105% and 66.5% (active).
On the same counts, the results for `N#Cc1cccc(C(=O)Nc2ccc(N3CCOCC3)cc2)c1` are 96.5%, 92.2%, 105% and 90.5% (inactive).
`NC(=O)c1ccccc1NC(=O)c1cccc(Cl)c1`: the growth (% of control) in assay [1] (setting [3]) stood at 65.4%; in assay [1] (control condition), 68.9%. Besides, the O2 uptake (% of control) in assay [1] (stronger effect = lower value) is 85.8%; in assay [2], 41.6% (active).
Turning to `COc1cccc(C(=O)Nc2cccc(NC(=O)c3cccc(OC)c3)c2)c1`, the growth (% of control) in assay [1] (setting [3]) turned out to be 95.4%; in assay [1] (control condition), 96.8%. For the same molecule, the O2 uptake (% of control) in assay [1] (stronger effect = lower value) was 102%; in assay [2], 79.2% (inactive).
`COc1cccc(C(=O)NCc2ccc3c(c2)OCO3)c1`: the growth (% of control) in assay [1] (setting [3]) was found to be 46.4%; in assay [1] (control condition), 57%. Further, the O2 uptake (% of control) in assay [1] (stronger effect = lower value) was 95.8%; in assay [2] it was 36.4% (active).
Consider `O=C(Nc1cccc(C(F)(F)F)c1)c1cccc(Cl)c1`, for which the growth (% of control) in assay [1] (setting [3]) is 37.9%; in assay [1] (control condition), 93.2%. Further, the O2 uptake (% of control) in assay [1] (stronger effect = lower value) was 93.2%; in assay [2], 15.8% (active).
`COc1cc(NC(=O)c2cccc(F)c2)cc(OC)c1OC`: the values for the growth (% of control) in assay [1] (setting [3]) and in assay [1] (control condition) were 92.8% and 80.8%, respectively. The O2 uptake (% of control) in assay [1] (stronger effect = lower value) was 93.1%; in assay [2], 98.7% (inactive).
The like results for `O=C(Nc1cccc(Br)c1)c1cccc(I)c1` were, in that order, 103%, 98.1%, 89.6% and 20.2% (active).
In the case of `O=C(Nc1cccc(Br)c1)c1ccccc1I`, the values for the growth (% of control) in assay [1] (setting [3]) and in assay [1] (control condition) were 57.8% and 98.8%, respectively. Moreover, the O2 uptake (% of control) was 81% in assay [1] (stronger effect = lower value) and 10.4% (active) in assay [2].
Regarding `Cc1cccc(C(=O)Nc2ccccc2)c1`, the growth (% of control) was 50% in assay [1] (setting [3]) and 83.2% in assay [1] (control condition). The O2 uptake (% of control) was 103% in assay [1] (stronger effect = lower value) and 42.3% (active) in assay [2].
The like results for `COc1cc(NC(=O)c2cccc(C)c2)cc(OC)c1OC` were, in that order, 85.5%, 96.2%, 83.6% and 66.4% (active).
The like results for `N#Cc1cccc(C(=O)NCc2ccc3c(c2)OCO3)c1` were, in that order, 79.6%, 79.7%, 103% and 66.1% (active).
On the same counts, the results for `O=C(Nc1ccc(N2CCOCC2)cc1)c1cccc(F)c1` are 94.7%, 90.8%, 104% and 86.3% (inactive).
Regarding `O=C(Nc1cccc(C(F)(F)F)c1)c1cccc(Br)c1`, the growth (% of control) came to 58.1% in assay [1] (setting [3]) and 99.1% in assay [1] (control condition). Further, the O2 uptake (% of control) in assay [1] (stronger effect = lower value) was 80.2%; in assay [2], 22.3% (active).
On the same counts, the results for `Cc1cccc(C(=O)Nc2cccc(Cl)c2)c1` are 14.9%, 65.6%, 87.4% and 20.9% (active).
